Screening data (PubChem)
GC-B act = GC-B (human) receptor activation; P20594; HEK293-GC-B cells, CNP EC30, cGMP TR-FRET; 0% at EC30 CNP, 100% saturating CNP; activation, % at 10 µM; actives 0.11% (n = 370,000); AID 1920062;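 active = activation at 10 µM reaching about 35% in either raw or pattern-adjusted values, limit read from the data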
NPR1 activator = GC-A (human) enzyme activation | P16066 | activation, % at 10 µM | AID 1671463 | HEK293 GC-A cells, cGMP TR-FRET, EC30 ANP; 0% at EC30 ANP, 100% saturating ANP | actives 0.14% (n = 370,000); in the data active = activation above about 40%
HSF1 inhib = HSF1 inhibition; activity change, negative = inhibition, % at 7.5 µM (by protocol); actives 0.77% (n = 300,000); NIH3T3-HGL HSE-luciferase, MG132-induced, luminescence 8 h; active compounds read low;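 active = more than half of replicate wells show activity change below -50%, luminescence cut by over half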;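 also: luciferase reports HSF-1 transcriptional activity via heat shock element; 0% = median of DMSO wells and -100% = zero luminescence signal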
aDG glyco up = increases alpha dystroglycan glycosylation. Pro5-aDG cells, alpha-DG glycosylation AlphaScreen (IIH6); 0% Pro5, 100% B10-LARGE cell signal. activation, % at 10 µM. actives 0.22% (n = 360,000). AID 624168;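 active = activation of at least 8% versus controls, or a plate z-score of at least 8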;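 also: Pro5 are CHO cells carrying HIG-tagged alpha-DG that lacks glycosylation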
HSF-1 act = increases HSF-1 driven luciferase reporter signal; actives 1.7% (n = 300,000); NIH3T3-HGL HSF-1 luciferase reporter, MG132, 8 h; 100% = twice DMSO control signal; activation, % at 9 µM;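 active = mean replicate activation of at least 50% with a set share of replicates each reaching 50%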;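 also: 0% = median of the neutral control wells and 100% = twice that signal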
Dyrk1A ADPGlo = Dyrk1A (rat) kinase inhibition. Q63470. ADP-Glo luminescence, NFATc1 peptide. inhibition, % at 12.5 µM. actives 0.43% (n = 310,000); in the data active = inhibition above about 50%;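 also: plate controls were vehicle with enzyme for no effect and no enzyme for full effect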
* marks the source's active call; other numbers are inactive results. Hits are enriched below; roughly 2.5% of the tested compounds scored in any of these assays.

Results for c1ccc(CSc2nnc(-c3cccs3)n2Cc2ccco2)cc1 ?
GC-B act: -13; NPR1 activator: -14; HSF1 inhib: 9; aDG glyco up: 1; HSF-1 act: 21; Dyrk1A ADPGlo: 1

How did O=C(NCc1ccco1)c1c2c(nc3ccccc13)CCC2 do in these assays?
GC-B act: 2; NPR1 activator: 1; HSF1 inhib: -5; aDG glyco up: 0; HSF-1 act: -10; Dyrk1A ADPGlo: 4

How did COc1ccc(NC(=O)c2cccc(OS(=O)(=O)N(C)C)c2)cc1 do in these assays?
GC-B act: -8; NPR1 activator: 2; HSF1 inhib: 34; aDG glyco up: 2; HSF-1 act: 54*; Dyrk1A ADPGlo: 2

Results for Cc1ccc(NC(=O)c2cc([N+](=O)[O-])ccc2N2CCOCC2)cc1S(=O)(=O)N1CCOCC1 ?
GC-B act: 4; NPR1 activator: 3; HSF1 inhib: 0; aDG glyco up: -1; HSF-1 act: 1; Dyrk1A ADPGlo: 8

What do the screens show for `CCCn1c(=O)[nH]c(=O)c2c1nc(-c1ccccc1OC(F)F)n2CCOC`?
GC-B act: -1; NPR1 activator: -3; HSF1 inhib: 23; aDG glyco up: 0; HSF-1 act: 53*; Dyrk1A ADPGlo: 0

How did COc1ccc2occ(C(=O)c3coc4ccc(O)c(CN(C)C)c34)c2c1 do in these assays?
GC-B act: -17; NPR1 activator: -18; HSF1 inhib: -3; aDG glyco up: 9.1*; HSF-1 act: 24; Dyrk1A ADPGlo: 18

Results for COc1ccc(NC(=O)c2cc(-c3cc(Cl)ccc3OC)n[nH]2)c(OC)c1 ?
GC-B act: 25; NPR1 activator: 38; aDG glyco up: 0

What do the screens show for `N#CCSc1nc2cc(C(=O)N3CCC(C(N)=O)CC3)ccc2c2nc3ccccc3n12`?
HSF1 inhib: -8; aDG glyco up: 0; HSF-1 act: 5

How did COc1cc(/C=N/NS(=O)(=O)c2ccc(C)cc2)ccc1OCc1ccc(C(=O)O)cc1 do in these assays?
GC-B act: 4; NPR1 activator: 1; HSF1 inhib: -75*; aDG glyco up: 0; HSF-1 act: -78; Dyrk1A ADPGlo: -6

What do the screens show for `CCOc1ccc(-n2c(=S)sc3c(=O)[nH]c(SCC(=O)NC(C)CC)nc32)cc1` (stereo unspecified)?
GC-B act: -3; NPR1 activator: -4; HSF1 inhib: 42; aDG glyco up: 0; HSF-1 act: 72*; Dyrk1A ADPGlo: -8

What do the screens show for `CC1(c2ccccc2)CC2CC(c3ccccc3)N1O2` (stereo unspecified)?
GC-B act: -12; NPR1 activator: -3; HSF1 inhib: 64; aDG glyco up: 0; HSF-1 act: 124*; Dyrk1A ADPGlo: 2

Results for CCCCNc1c(-c2ccc(SC(C)CC)c(OC)c2)nc2ccc(Cl)cn12 (stereo unspecified) ?
GC-B act: 21; NPR1 activator: 40*; aDG glyco up: 0; Dyrk1A ADPGlo: 4

What do the screens show for `CC(C)CNC(=O)NC(=O)CSc1nc2ccccc2n1CC(C)C`?
GC-B act: 7; NPR1 activator: 1; HSF1 inhib: 2; aDG glyco up: 1; HSF-1 act: 3; Dyrk1A ADPGlo: 3

How did COc1cccc(C2c3[nH]c4ccccc4c3C[C@H]3C(=O)N(c4ccccc4C(=O)N4CCC(C(=O)O)CC4)C(=O)N23)c1 (stereo partly specified) do in these assays?
GC-B act: 51*; NPR1 activator: 37; HSF1 inhib: -4; aDG glyco up: 0; HSF-1 act: 3; Dyrk1A ADPGlo: -4

Results for O=C(CN1C(=O)c2ccccc2S1(=O)=O)c1ccc2c(c1)OCCO2 ?
GC-B act: -2; NPR1 activator: 5; HSF1 inhib: -78*; aDG glyco up: 0; HSF-1 act: -81; Dyrk1A ADPGlo: 2

What do the screens show for `CC12CCC(=O)N1C(C(=O)Nc1cccc3ccccc13)CS2` (stereo unspecified)?
GC-B act: 2; NPR1 activator: 6; HSF1 inhib: 40; aDG glyco up: 0; HSF-1 act: 70*; Dyrk1A ADPGlo: 4

Results for Nc1nnc(SCC(=O)c2ccccc2)s1 ?
GC-B act: 2; NPR1 activator: 1; HSF1 inhib: -7; aDG glyco up: 0; HSF-1 act: 4; Dyrk1A ADPGlo: -3

What do the screens show for `Cn1cc(/C=C/C(=O)c2ccccc2)c2ccccc21`?
GC-B act: -5; NPR1 activator: -5; HSF1 inhib: 23; aDG glyco up: 0; HSF-1 act: 62*; Dyrk1A ADPGlo: 7

Results for Cc1cc(NC(=O)CCCS(=O)(=O)c2nc(-c3cccs3)cc(C(F)(F)F)n2)no1 ?
GC-B act: 6; NPR1 activator: 16; HSF1 inhib: 159; aDG glyco up: -1; HSF-1 act: 205*; Dyrk1A ADPGlo: 2

How did O=C(CC1NCCN(Cc2ccccc2)C1=O)Nc1ccccc1 (stereo unspecified) do in these assays?
GC-B act: 2; NPR1 activator: 3; HSF1 inhib: 1; aDG glyco up: 0; HSF-1 act: 2

What do the screens show for `CCCCNC(=O)c1ccc2c(SCC(=O)O)c3c(nc2c1)CCCC3`?
GC-B act: 6; NPR1 activator: -2; HSF1 inhib: -7; aDG glyco up: 0; HSF-1 act: 12; Dyrk1A ADPGlo: 2

How did O=C(c1ccc2nccnc2c1)N1CCCC(Nc2ccc(F)c(F)c2)C1 (stereo unspecified) do in these assays?
GC-B act: 5; NPR1 activator: 3; HSF1 inhib: 22; aDG glyco up: 0; HSF-1 act: 59*; Dyrk1A ADPGlo: -1

Results for O=C(Cc1ccsc1)NNC(=O)c1cccc(Cl)c1 ?
GC-B act: -1; NPR1 activator: 3; HSF1 inhib: 1; aDG glyco up: 0; HSF-1 act: -5; Dyrk1A ADPGlo: 0

Results for CCOc1ccc(N(CC(=O)Nc2cccc(N(C)S(C)(=O)=O)c2)S(=O)(=O)c2ccccc2)cc1 ?
GC-B act: 1; NPR1 activator: -2; HSF1 inhib: -1; aDG glyco up: 0; HSF-1 act: 13; Dyrk1A ADPGlo: 0

Results for COc1ccc(N(CC(=O)Nc2cccc(C)c2)S(=O)(=O)c2c(C)noc2C)cc1 ?
GC-B act: -2; NPR1 activator: -4; HSF1 inhib: -69*; aDG glyco up: 0; HSF-1 act: -74; Dyrk1A ADPGlo: -3

Results for COc1ccc(C)cc1S(=O)(=O)Nc1cccnc1 ?
GC-B act: -2; NPR1 activator: 0; HSF1 inhib: -10; aDG glyco up: 0; HSF-1 act: 5; Dyrk1A ADPGlo: 2

Results for O=C1CC(N2CCCCC2)C(=O)N1c1ccccc1 (stereo unspecified) ?
GC-B act: 4; NPR1 activator: 0; HSF1 inhib: -53*; aDG glyco up: 0; HSF-1 act: -62; Dyrk1A ADPGlo: -3

How did CC(C)(C)OC(=O)N[C@@H](CCCCNC(=O)OCc1ccccc1)c1nnc([C@H](CCCCNC(=O)OCc2ccccc2)NC(=O)OC(C)(C)C)o1 do in these assays?
HSF1 inhib: 4; aDG glyco up: 0; HSF-1 act: -11; Dyrk1A ADPGlo: 3
